# Inconclusive results are not listed. Calls of active or inactive are those of the source. Calls come from the whole dose curve; as a rule, active = well fitted cell-killing curve with a large enough effect in the repeat runs; inconclusive = weak or mixed curves, or effect the other way; inactive = no such curve, though single readings can be large or run the other way.
# Assay: qHTS assay to identify small molecule agonists of the vitamin D receptor (VDR) signaling pathway - cell viability counter screen (AID 743224); note: nearly all actives have a fitted effect of over 50% in size
# Settings: VDR-bla HEK293T viability, CellTiter-Glo luminescence, 16 h; series mostly up to 62.6 µM
# How it was run: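 VDR-bla cells were preincubated 4 h at 37C/5% CO2, then exposed to compounds for 16 h. After the 2 h room-temperature bla FRET read, CellTiter-Glo was added to the same wells and luminescence read after 30 min.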
row,Compound,outcome
1,C=CC[N+](C)(C)CC=C,inactive
2,CC1(C)NC(=O)NC1=O,inactive
3,CN(C)c1ccc(O)c2c1C[C@H]1C[C@H]3[C@H](N(C)C)C(=O)C(C(N)=O)=C(O)[C@@]3(O)C(=O)C1=C2O,inactive
4,O=C(O)/C=C/C(=O)O,inactive
5,C=C(C)CNCC,inactive
6,C=C(C)[C@H]1CC=C(C)C(=O)C1,inactive
7,O=[N+]([O-])c1ccc2nc[nH]c2c1,inactive
8,O=C(O)c1cc2ccccc2cc1O,inactive
9,C[C@]12CCC(=O)C=C1CC[C@@H]1[C@@H]2[C@@H](O)C[C@@]2(C)[C@H]1CC[C@]2(O)C(=O)CO,inactive
10,CCNc1cccc(C)c1,inactive
11,CC(CCl)OP(=O)(OC(C)CCl)OC(C)CCl (stereo unspecified),inactive
12,O=C(O)c1ccc(S(=O)(=O)N(Cl)Cl)cc1,inactive
13,O=C(O)CCCCCCCCC(=O)O,inactive
14,CC(C)(C)c1cc(Cc2cc(C(C)(C)C)c(O)c(C(C)(C)C)c2)cc(C(C)(C)C)c1O,inactive
15,CCCCCCCO,inactive
16,C[C@]12CC[C@@H]3c4ccc(O)cc4CC[C@H]3[C@@H]1C[C@@H](O)[C@@H]2O,inactive
17,CCNC(=S)NCC,inactive
18,OCc1ccccc1,inactive
19,COc1ccc(CCC(C)=O)cc1,inactive
20,Clc1ccccn1,inactive
21,C[Si]1(C)O[Si](C)(C)O[Si](C)(C)O[Si](C)(C)O1,inactive
22,C=C(C)C(=O)OCC(C)C,inactive
23,O=C(OCC1CCC2OC2C1)C1CCC2OC2C1 (stereo unspecified),inactive
24,CNC(=S)N(C)C,inactive
25,Brc1ccc(Br)c(Br)c1,inactive
26,COc1ccccc1OCC(O)CO (stereo unspecified),inactive
